Compound activity: PubChem BioAssay, several laboratories
Rows were chosen to be rich in hits. Some 9.6% of all compounds tested hit in one or more screens of this group.
HCT116 bCat-KO: beta-catenin-lacking colon tumor cell growth suppression | 140,000 compounds, 1.5% hits | HCT116 beta-catenin knockout viability, CellTiter-Glo, 60 h; hits give low values | AID 818 | viability, % at 10 µM;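 active = viability at or under a set limit, the compound median less 4 SD, cut at about 6% in these data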;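 also: 0% = Hyamine 1622 control at 20 µM and 100% = untreated cell control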
HCT116 PTEN-null: PTEN-deleted cell growth suppression. HCT116 PTEN-null viability, CellTiter-Glo, 60 h; hits give low values. viability, % at 10 µM. AID 827. 140,000 compounds, 1.2% hits;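 active = viability at or below a set limit, 4 SD under the median of all tested compounds, cut at about 3.7% in these data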;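 also: PTEN knockout HCT116 line with beta catenin targeted HCT116 as companion control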
Autophagy mod: autophagy modulation, high-content screen | calls only at 10 µM (by protocol) | MEF GFP-LC3 puncta imaging; test concentration mostly 10 µM | 190,000 compounds, 0.98% hits | AID 463193;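 active = percentage of spot-positive cells more than 3 SD above its plate mean, without a fluorescence outlier flag or 80% toxicity; inconclusive = no clear call, values can overlap the other calls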;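 also: spot-positive cell cutoff set from DMSO-treated cells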
L major viab: Leishmania major promastigote growth inhibition; Leishmania major promastigotes, resazurin fluorescence viability; inhibition, % at 10 µM; 200,000 compounds, 9% hits; in the data active = inhibition above about 50%;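 also: promastigotes grown with compound for 44 hours at 28 °C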
INS promoter inh: TRM-6 insulin promoter activity inhibition. 130,000 compounds, 0.9% hits. AID 1273. inhibition, % at 2 µM. TRM-6 cells (human fetal islet line), insulin promoter-eGFP reporter, imaging; reporter expression induced with tamoxifen;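 active = inhibition above the mean plus 3 SD, with well images judged a real hit on visual review, cut at about 60% in these data, passing the limit was not always enough; inconclusive = inhibition over the cutoff but images rejected on review; inactive = inhibition not above the cutoff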
Insulin prom up: MIN6 insulin promoter up-regulation. AID 1625. MIN6 insulin promoter-GFP reporter, high-content imaging; hits give high values. 190,000 compounds, 0.3% hits. z-score at 5 µM;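 active = z-score above 3 at 5 µM with at least 500 cells counted in the well; inconclusive = wells under 500 cells, flagged as cytotoxic or low count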
Starred values were filed as active, the others as inactive; i = inactive; ? = inconclusive; . = not tested or not shown; + = active, no number.

SMILES	HCT116 bCat-KO	HCT116 PTEN-null	Autophagy mod	L major viab	INS promoter inh	Insulin prom up
CN1CCN(S(=O)(=O)c2ccc(Sc3nnnn3-c3ccccc3)c([N+](=O)[O-])c2)CC1	5.4*	3.2*	i	100*	17	.
CC(C)(C)C(=O)NC(=S)NNC(=O)c1sc2ccccc2c1Cl	3.0*	5	i	24	32	-0.66
Cn1cc(CC(=O)N2CCN(c3ccc(Cl)cc3)CC2)c2ccccc21	70	57	i	65*	-25	-0.2
Cc1ccc(C)c(NC(=O)C(C)CC2COCCO2)c1 (centres undefined)	94	95	i	-2	.	3.5*
O=c1cc(-c2ccc(Cl)cc2)[nH]c2ccccc12	.	.	.	.	.	-0.14
Cc1cc(NC(=O)CN2C(=O)CCSc3ccccc32)no1	.	.	i	-8	31	.
O=C(Nc1nncs1)C(Sc1ccccc1)c1ccccc1 (centres undefined)	88	86	i	3	24	0.59
CC1CCc2nc3sc4c(c3c(N)c2C1)CCCC4 (centres undefined)	61	57	i	92*	-69	-0.88
COc1ccccc1NS(=O)(=O)c1cccc(NC(=O)Nc2cccc(Cl)c2)c1	3.9*	6	i	100*	10	.
CCOc1ccc2ccccc2c1C(=O)N1CCN(c2ccccc2)CC1	20	22	+	83*	13	-0.15
CCN(CC)S(=O)(=O)c1cccc(S(=O)(=O)N2CCCCC2)c1	77	79	i	2	.	.
Cc1noc(C)c1CS(=O)(=O)c1ccc(Br)cc1	82	91	i	-3	3	3.2*
COc1ccc(CCNC(=O)C2CCCN(Cc3nc(-c4ccccc4C)oc3C)C2)cc1OC (centres undefined)	13	24	i	92*	-86	.
O=c1c(-c2ccc(Br)cc2)coc2c(CN3CCOCC3)c(O)ccc12	81	85	i	100*	27	-0.04
Cc1ccc(-c2nn(-c3cccc(F)c3)cc2CNCc2cccnc2)o1	.	.	i	10	.	-0.26
CCN(C(=O)Cn1c(=O)n(-c2cc(OC)c(OC)c(OC)c2)c(=O)c2ccccc21)c1cccc(C)c1	.	.	i	-2	0	.
COc1ccccc1CC(=O)NCCc1ccc(S(N)(=O)=O)cc1	90	97	i	-3	62	0.27
CCCc1ccc(OC(=O)c2ccc(O)cc2Cl)cc1	.	.	i	5	-50	-0.54
Cc1ccsc1/C=C(\C(=O)c1ccc(OC(C)C)cc1)c1nc2ccccc2o1	48	56	i	100*	-21	1.3
NNC(=O)Nc1cccc(C(F)(F)F)c1	.	.	i	-2	.	1.4
CC(=O)N1N=C2/C(=C/c3ccccc3)CCCC2C1c1ccccc1 (centres undefined)	.	.	i	97*	-38	-0.31
CC1(C)Cc2c(ccc3ccccc23)/C(=C/C(=O)N2CCCCC2)N1	76	64	i	18	0	0.63
O=C1C(=Cc2cccn2-c2ccc(O)cc2)C(=O)c2ccccc21	71	81	+	-1	4	.
CCCCC(=O)Nc1ccc(C)c(O)c1	96	85	i	2	.	0.06
CSc1ccc(OC2CCCCC2NS(=O)(=O)c2ccc(Cl)cc2)cc1 (centres undefined)	80	88	i	96*	100*	-0.54
SMILES	HCT116 bCat-KO	HCT116 PTEN-null	Autophagy mod	L major viab	INS promoter inh	Insulin prom up
CCN(CC)S(=O)(=O)c1ccc(Nc2nc3ccccc3n3nnnc23)cc1	40	24	i	67*	-50	0.04
CCNCc1cc(Br)c(OCC(=O)Nc2ccccc2)c(OC)c1	86	88	i	101*	-7	.
Cc1cc(C)c(S(=O)(=O)NCCC2CCCN2C)c(C)c1 (centres undefined)	93	95	i	97*	-47	1.1
O=C(NC1C=CS(=O)(=O)C1)c1sc2ccccc2c1Cl (centres undefined)	8	6	i	30	-162	3.9*
Cc1sc2ncn(CCC(=O)O)c(=O)c2c1C	94	89	i	-7	-21	0.45
CCOC(=O)c1cnc2ccc(C(=O)OC)cc2c1Nc1ccc(C(=O)O)cc1	.	.	i	11	13	-0.77
Cn1cc(CN2CCc3ccccc3C2)c2ccccc21	88	90	i	15	81*	-1
O=C1CC(c2ccco2)=Nc2ccccc2N1	85	95	i	-2	14	0.18
CCCCOC(=O)c1ccc(NC(=O)CSC2=Nc3ccccc3C3CC=NN23)cc1 (centres undefined)	69	73	i	99*	.	.
CC#CC[N+](C)(C)CC(=O)c1ccccc1	.	.	.	.	.	0.26
CCCC(=O)NC(c1ccco1)c1cc(Cl)c2cccnc2c1O (centres undefined)	6.0*	7	i	-2	17	0.19
O=C(Nc1ccc(C(=O)N2CCOCC2)cc1)Nc1cccc2ccccc12	.	.	i	11	-67	-0.72
O=C1C2C(C(=O)N1/N=C/c1ccc([N+](=O)[O-])o1)C1C=CC2C12CC2 (centres undefined)	46	60	i	90*	-8	0.13
Cn1c(=O)c2[nH]c(-c3ccccc3Cl)c(O)c2n(C)c1=O	88	95	i	4	64*	-0.26
Cc1nn(S(=O)(=O)N2CCOCC2)c(C)c1Br	.	.	i	-1	39	0.58
CCCC(C)c1nnc(NC(=O)c2cc(C(=O)OC)cc([N+](=O)[O-])c2)s1 (centres undefined)	90	91	i	97*	7	-0.42
CC(C)CNS(=O)(=O)c1ccc(CCC(=O)N2CCN(c3ccc(F)cc3)CC2)cc1	.	.	i	18	.	-0.5
COc1nccnc1NS(=O)(=O)c1ccc(NC(=S)NC(=O)/C=C/c2ccc(F)cc2)cc1	92	102	i	-7	25	0.91
CN(C)CCOCCOc1ccc(Cl)cc1C(C)(C)C	.	.	i	98*	.	0.05
O=C(CN1CCOCC1)Nc1cccc(S(=O)(=O)N2CCCCCC2)c1	.	.	i	-5	-45	0.51
c1ccc2c(c1)Cn1c-2nc2ccccc21	96	82	i	3	95*	0.8
CCCCOc1ccc(CC(=O)NO)cc1	93	92	i	-9	-36	.
CCOC(=O)c1ccc(NC(=O)N2CCN(CCc3ccccc3)CC2)cc1	98	99	i	64*	21	0.14
Cc1ccccc1N(CC(=O)N/N=C/c1ccc(N(C)C)cc1)C(=O)c1ccccc1	104	100	i	99*	3	1.3
Cc1ccc(OCCCC(=O)N2CCOCC2)cc1	98	91	i	-3	34	-0.45
O=C(Nc1ccc(F)cc1)NC1(C(=O)NCc2ccc3c(c2)OCO3)CCCCC1	76	85	i	91*	-148	.
CCOC(=O)c1c(/N=C/N(C)C)sc(/C=N/Nc2ccccc2)c1-c1ccccc1Cl	82	89	i	49	.	-0.53
